IL-1B inflam inh = inhibitors of inflammasome signaling (IL-1 beta secretion); THP-1 LPS/ATP IL-1B secretion, AlphaLISA, 16 h; stronger effect = lower value; 360,000 tested, 4.7% active; AID 743279; activity change, % at 57.5 µM; in the data active = activity change below about -50%; inconclusive = mostly about -30% to -49%; note: % is set by controls: 0 for no effect and ±100 for the full control effect
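THP-1 cells pretreated 1 hr with compounds (up to 57.5 uM final), then stimulated with LPS (250 ng/mL final) plus ATP (1.25 mM final); secreted IL-1B measured by AlphaLISA after 16 hr, decreased signal indicating inhibition.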
MCF10A rereplic = inducers of DNA re-replication in MCF 10A breast cells | MCF 10A DNA re-replication, Hoechst nuclear intensity, 48 h | Potency, µM (titrated, usually from 46.1 µM), without a hit: top-dose activity, positive = re-replication, usual class: activators | 350,000 tested, 2.9% active | AID 624296; note: potency is the fitted concentration of half-maximal effect; % of control where 0% means no effect; nearly all actives have a fitted effect of over 50% in size
KB-V1 MDR tox = KB-V1 MDR subline cytotoxicity; KB-V1 MDR cells viability, CellTiter-Glo, 72 h; Potency, µM (highest dose often 46.1 µM), actives largely listed as cytotoxic; 400,000 tested, 3.4% active; note: potency is the fitted concentration of half-maximal effect; % is set by controls: 0 for no effect and ±100 for the full control effect; nearly all actives have a fitted effect of over 60% in size
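KB-V1, DMEM (no phenol red) + 10% FBS; cpd pin-transferred, titration series; 72 h, 37 degrees C; CellTiter-Glo, luminescence. Data normalized, curve-fit.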
SW480 rereplic = DNA re-replication induction in SW480 cells | Potency, µM (highest dose often 46.1 µM), without a hit: top-dose re-replication activation, actives largely listed as activators | SW480 DNA re-replication, Hoechst DNA content imaging, 48 h | 340,000 tested, 1.8% active; note: potency is the fitted concentration of half-maximal effect; % of control where 0% means no effect; nearly all actives have a fitted effect of over 55% in size
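SW480 cells exposed to compounds for 48 hr at 37 C, 5% CO2, then Hoechst-stained 40 min. Nuclear DNA content imaged by fluorescence scanning (405 nm excitation, 500-530 nm emission); re-replication scored as increased high-intensity nuclei.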
KB-3-1 cytotox = KB-3-1 parental cell cytotoxicity | KB-3-1 viability, CellTiter-Glo ATP luminescence, 72 h | Potency, µM (top dose mostly 46.1 µM), usual class: cytotoxic | 400,000 tested, 1.4% active; note: potency is the fitted concentration of half-maximal effect; % is set by controls: 0 for no effect and ±100 for the full control effect; nearly all actives have a fitted effect of over 60% in size
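Cytotoxicity in the drug-sensitive parental line KB-3-1 was scored as loss of CellTiter-Glo luminescence following 72 h incubation with compound. Values come from curve fitting of normalized concentration-response data.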
* marks the source's active call; other numbers are inactive results; i = inactive; ? = inconclusive; . = not tested or not shown. This is a sample that favours compounds with a hit; in the whole collection about 9.9% have one here. Unless noted, calls come from the whole dose curve; as a rule, active = well fitted curve in the direction sought with a large enough effect; inconclusive = small, poorly fitted or top-dose-only effect, or another doubt; inactive = no such curve, though single readings can be large; an effect the other way counts as inactive or inconclusive.

SMILES	IL-1B inflam inh	MCF10A rereplic	KB-V1 MDR tox	SW480 rereplic	KB-3-1 cytotox
Cc1cc(Nc2cccc([N+](=O)[O-])c2)c2ccccc2n1	0.2	?	?	-27.2%	i
CCOC(=O)N1C(=O)[C@@](c2ccc(Cl)cc2)(C(C)C)N1C(=O)OCC	-112.8*	20.6µM*	?	?	i
CCc1cc2ccccc2nc1SCC(=O)Nc1cc(C)on1	15.1	?	i	1.7%	i
COc1cc(NC(=O)CCc2c(C)nc3nc(-c4cc(OC)cc(OC)c4)nn3c2C)cc(OC)c1	.	.	i	.	i
CCOc1ccc(NC(=O)Nc2ccccc2SC)cc1	?	9.8%	?	-2.7%	?
Cn1cnnc1Sc1ccc(/C=C/C(=O)c2ccc(O)cc2)cc1[N+](=O)[O-]	-101.4*	?	i	-17.5%	?
CC(=O)c1nnn(-c2nc(N)nc(N(c3ccccc3)c3ccccc3)n2)c1C	37.6	0.0%	10.3µM*	-9.2%	i
C[C@@H]1CCCCO[C@H](CN(C)S(=O)(=O)c2ccccc2)[C@@H](C)CN([C@H](C)CO)C(=O)c2cc(NC(=O)Cc3ccccc3)ccc2O1	-1.4	.	i	.	i
O=S(=O)(Nc1nc2ccccc2[nH]1)c1ccccc1	?	-1.5%	20.6µM*	-0.9%	i
CC(=O)C1CCC2C3CCC4=CC(=O)CCC4(C)C3(F)C(O)CC12C (centres undefined)	-12.8	16.9%	5.17µM*	-9.3%	?
CNc1ccccc(C(=O)/C=C/c2ccccc2OC)c1=O	-104.2*	?	14.6µM*	?	?
Cc1sc2nc(CSc3ccccc3)nc(N3CCN(C)CC3)c2c1C	.	13.6%	i	19.5%	?
CCOC(=O)c1nnc(-c2ccc(C)cc2)nc1Sc1ccc(Cl)cc1	4.9	-1.8%	i	-6.7%	i
CCOC(=O)C1CCCN(C(=O)c2cc(-c3ccc(C)cc3)on2)C1 (centres undefined)	-21.2	1.7%	i	-6.5%	i
O=C(c1ccc2ccccc2c1)C1CCCN(S(=O)(=O)c2cccnc2)C1 (centres undefined)	?	15.9%	16.4µM*	3.7%	i
C/C(=N\NC(=O)c1cccc2ccccc12)c1ccccn1	-106.6*	?	i	?	?
CCCOc1ncnc2c1[nH]c1ccc(OC)cc12	1.5	8.5%	14.6µM*	20.4%	?
COc1ccc(COC(=O)N/N=C(\C)CC(=O)Nc2ccc(Cl)cn2)cc1	-1.9	?	i	-2.0%	i
CC1(c2cccc(Br)c2)NC(=O)NC1=O (centres undefined)	-5.8	-14.6%	i	?	i
COc1cccc(/C=C2\SC(=O)N(CC(=O)NC3C=CS(=O)(=O)C3)C2=O)c1 (centres undefined)	-99.0*	-0.1%	?	-9.0%	i
CCOC(=O)c1ccc(S(=O)(=O)N2CCN(CCC#N)CC2)cc1	34.4	17.6%	i	-2.5%	i
CCn1c(CNc2nc3ccccc3n2C(C)C)nc2ccccc21	-28.2	-4.1%	11.6µM*	-0.7%	i
CCn1c(SCC(=O)c2ccccc2)nnc1-c1cc2cc(Br)ccc2o1	-3.2	?	18.4µM*	7.7%	?
O=C(Nc1nc2c(F)cccc2s1)c1ccc(S(=O)(=O)N2CCOCC2)cc1	.	.	i	.	i
CC(C)CCOC(=O)C[N+](C)(C)CCOC1CC2CCC1(C)C2(C)C (centres undefined)	-20.8	16.4µM*	i	-1.2%	i
CC(/C=N/NC(=O)c1cc(-c2ccncc2)nc2ccccc12)=C\c1ccco1	9.7	?	1.46µM*	0.92µM*	?
CC1=CC(C)(C)Nc2ccc(OC(=O)CN3C(=O)c4ccccc4C3=O)cc21	-99.9*	5.8µM*	i	18.4µM*	?
Cc1ccc(NC(=O)C[n+]2ccccc2)cc1[N+](=O)[O-]	27.3	1.7%	i	-4.8%	i
Cc1ccc(NC(=O)CSCC(=O)Nc2nnc(C)s2)cc1	12.1	1.2%	i	-10.8%	i
Cc1nnc(SCC(=O)Nc2ccc([N+](=O)[O-])cc2)n1CC1CCCO1 (centres undefined)	15.1	3.0%	i	23.1µM*	i

High-throughput results (PubChem BioAssay)
